Experimental data from PubChem BioAssay (NCATS).
Results filed as inconclusive are left out. Where a call stands in place of a potency, no number is given. Active and inactive are the calls of the source. Calls come from the whole dose curve; as a rule, active = well fitted inhibition curve with a large enough effect; inconclusive = small, poorly fitted or top-dose-only effect; inactive = flat fitted curve, though single readings scatter. Where a SMILES comes first, the peptide text is derived from it. The star is where a group is joined. βNA = c1ccc2cc(N*)ccc2c1; Cbz = O=C(OCc1ccccc1)*

What follows are compounds tested against Calcium and integrin-binding protein 1 (Homo sapiens) (UniProt Q99828) (assay: Primary qHTS for Identification of Calcium Integrin Binding Protein 1 (CIB1) Competitor (AID 1508620;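 note: GST tagged CIB1 binding a fluorescein labelled alphaIIb integrin peptide tracer; top concentration of the series differs between compounds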)). Settings: CIB1-GST / FITC-alphaIIb peptide fluorescence polarization; series mostly up to 57.7 µM.
Calcium and integrin-binding protein 1 (Homo sapiens), sequence (Q99828 whole entry, looked up): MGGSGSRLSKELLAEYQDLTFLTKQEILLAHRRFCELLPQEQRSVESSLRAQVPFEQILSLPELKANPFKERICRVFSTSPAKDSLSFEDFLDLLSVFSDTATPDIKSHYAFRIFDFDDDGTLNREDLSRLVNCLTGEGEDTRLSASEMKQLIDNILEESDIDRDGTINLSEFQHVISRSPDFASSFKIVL
How it was run: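 Fluorescence polarization competition: CIB1-GST (1 uM final) preincubated with compound 15 min at room temperature, then FITC-labeled alphaIIb peptide (100 nM final) added for another 15 min. Polarization read at Ex 480/Em 540.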

SMILES	Potency
CC1(O)CC(O)C2C(C(=O)O)=COC(OC3OC(CO)C(O)C(O)C3OC(=O)/C=C/c3ccc(O)cc3)C21 (stereo unspecified)	inactive
CC1=C2CC(O)(C(C)(C)O)C(O[C@@H]3O[C@H](CO)[C@@H](O)[C@H](O)[C@H]3O)CC(C)C2CC1=O (stereo partly specified)	inactive
CC1CCC2(C(=O)O)CCC3(C)C(=CCC4C5(C)C[C@@H](O)[C@@H](O)C(C)(CO)C5CCC43C)C2C1(C)O (stereo partly specified)	inactive
C/C(=C\C1CCC(C)C2CCC3(C)OC123)C(=O)O (stereo unspecified)	inactive
CC1=CC(=O)[C@]2(O[C@@H]3O[C@@H](C)[C@H](O)[C@@H](O)[C@H]3O)C=CO[C@@H](O[C@@H]3O[C@H](CO)[C@@H](O)[C@H](O)[C@H]3O)[C@H]12	inactive
CC(=O)OC1CC(C(C)(C)O)OC2CCC3(C)OC4=C(C(=O)C=C5C(C)C(OC(C)=O)C6(C)C(C)OC546)C(O)C3C12C (stereo unspecified)	inactive
COC(=O)C1=COC(O[C@@H]2O[C@H](CO)[C@@H](O)[C@H](O)[C@H]2O)/C(=C\COC(=O)/C=C/c2ccccc2)C1CC(=O)OCCc1ccc(O)cc1 (stereo partly specified)	inactive
CC(C)c1ccc2c(c1)[C@H](O)CC1[C@@](C)(C(=O)O)CCC[C@]21C (stereo partly specified)	inactive
CC12CC(O)C(O)C=C1c1cc(O)cc(O)c1C(=O)O2 (stereo unspecified)	inactive
C/C=C(\C)C(=O)OC[C@H]1O[C@@H](O[C@H]2[C@@H](O[C@H]3O[C@H](COC(=O)/C(C)=C/C)[C@@H](O)[C@H](O)[C@H]3O[C@@H]3O[C@H](CO)[C@@H](O)[C@H](OC(=O)/C(C)=C/C)[C@H]3O)O[C@H](COC(=O)/C(C)=C/C)[C@@H](O)[C@@H]2O)[C@H](O)[C@@H](O)[C@@H]1O	inactive
CC(=O)OC/C(=C/C(=O)O)CC[C@@H]1C(C)=CC(=O)[C@@H]2C(C)(C)CCC[C@@]12C	inactive
C/C1=C\CC[C@]2(C)O[C@H]2C(=O)c2c(C)coc2C1	inactive
CC1=CC(=O)C2C(C)(C)CCC[C@]2(C)[C@H]1CC[C@H](C)CC(=O)O (stereo partly specified)	inactive
OC[C@@]1(O)CO[C@H](OC[C@H]2O[C@@H](OC(CCCCc3ccc(O)cc3)CCc3ccc(O)cc3)[C@H](O)[C@@H](O)[C@@H]2O)[C@@H]1O (stereo partly specified)	inactive
CCC/C=C1\OC(=O)C2=C1CCC(O)C2O (stereo unspecified)	inactive
O=C(O)c1ccncc1Nc1nn(CCN2CCC(F)(F)CC2)c2ccc(F)cc12	inactive

SMILES	Potency
CC(C)CC(=O)NCCn1cc(C(=O)O)c(=O)cc1C(O)c1ccccc1 (stereo unspecified)	inactive
C=C1CC[C@H]2[C@@](C)(CCC(O)[C@@]2(C)CO)[C@@H]1/C=C/C(=C\C(=O)O)C(=O)O (stereo partly specified)	inactive
CC1=C2C[C@@]3(C)C(CCC[C@@H]3C)C(O)C2(O)OC1=O (stereo partly specified)	inactive
C=C1C(O)CC2C(C(=O)O)=COC(OC3OC(CO)C(O)C(O)C3OC(=O)/C=C\c3ccc(O)cc3)C12 (stereo unspecified)	inactive
CC1(C)CC[C@]2(C(=O)O[C@@H]3O[C@H](CO)[C@@H](O)[C@H](O)[C@H]3O)CC[C@]3(C)C(=CCC4[C@@]5(C)C[C@@H](O)[C@H](O)[C@@](C)(CO)C5[C@H](O)C[C@]43C)C2[C@@H]1O (stereo partly specified)	inactive
CC(C)CC(NC(=O)OCc1ccccc1)C(=O)NC(CC(C)C)C(=O)NC(CCC(=O)O)C(=O)Nc1ccc2ccccc2c1 (stereo not drawn) (Cbz-Leu-Leu-Glu-βNA; configuration not given here)	inactive
O=C1C(Cl)=C(N2CCOCC2)C(=O)N1c1ccc(Cl)c(Cl)c1	inactive
Cn1cc(Nc2cnccc2C(=O)O)c2cccnc21	inactive
NC1Nc2ccccc2C1(N)CC1NC(=O)C(Cc2ccccc2)NC(=O)C(Cc2ccccc2)NC1=O (stereo unspecified)	inactive
C=C1C[C@]23C[C@@]1(O)CC[C@H]2[C@@]12C=C[C@H](O)[C@@](C)(C(=O)O1)[C@H]2[C@@H]3C(=O)O	inactive
COc1ccc(C2(O)c3c(ccc4c3OC(C)(CCC=C(C)C)C=C4)NC(=O)C2OC)cc1 (stereo unspecified)	inactive
O=C(O)CCc1c(C(=O)O)[nH]c2cc(Cl)cc(Cl)c12	inactive
CC(O)C1CCC2C3CCC4CC(OC5OC(C(=O)O)C(O)C(O)C5O)CCC4(C)C3CCC12C (stereo unspecified)	inactive
COc1cc(/C=C/C(=O)O[C@H]2[C@H](O)[C@@H](CO)O[C@@]2(CO)O[C@H]2O[C@H](CO)[C@@H](O)[C@H](O)[C@H]2O)cc(OC)c1O	inactive
O=C(O)/C=C/c1ccc(O[C@@H]2O[C@H](CO)[C@@H](O)[C@H](O)[C@H]2O)cc1	inactive
